Results on 18 molecules are retold here after paper PMC5540273 (PLoS ONE, 2017).

Like-named read-outs stand apart in the source and are kept apart here.

Some test systems named below: LYN; MAK; MAP3K15; MAP3K1; MAP3K2; MAP3K3; MAP3K4; MAP4K2; MAP4K3.
Conditions in all cases: n = 1
The next experiment relates to T1, LZK.
T1 construct: gene MAP3K13

The mark [1] stands for this setting: concentration: 1 μM, replicates: in singlicate.
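Note: KINOMEscan kinase panel screen.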

Regarding `Cn1ccc2ncnc(Oc3cccc(C(=O)Nc4ccccc4)c3)c21`, the “%Inh” value in the experiment with LYN (setting [1]) is reported as 9%; in the experiment on LZK (setting [1]), 0%; with MAK (setting [1]) it was 8%; in the experiment on MAP3K15 (setting [1]), 0%; in the experiment with MAP3K1 (setting [1]), 0%; in the experiment on MAP3K2 (setting [1]), 11%. The “%Inh” value was determined as 0% with MAP3K3 (setting [1]), 0% in the experiment with MAP3K4 (setting [1]), 2% with MAP4K2 (setting [1]) and 15% in the experiment on MAP4K3 (setting [1]).
Take `COc1cccc(-c2cc(-c3c[nH]nc3-c3ccccn3)ccn2)c1` [GW680338]: the “%Inh” value amounted to 26% in the experiment with LYN (setting [1]); 28% in the experiment on LZK (setting [1]); 100% in the experiment on MAK (setting [1]); 0% in the experiment with MAP3K15 (setting [1]); 15% in the experiment with MAP3K1 (setting [1]); 0% in the experiment on MAP3K2 (setting [1]). The “%Inh” value in the experiment on MAP3K3 (setting [1]) came out at 0%; with MAP3K4 (setting [1]), 15%; with MAP4K2 (setting [1]) it was 8%; in the experiment on MAP4K3 (setting [1]), 0%.
As for `Cc1ccccc1-n1cnc2c(N)ncnc21` [SKF-97510], the “%Inh” value in the experiment with LYN (setting [1]), with LZK (setting [1]), in the experiment on MAK (setting [1]), in the experiment with MAP3K15 (setting [1]), in the experiment with MAP3K1 (setting [1]) and in the experiment with MAP3K2 (setting [1]) was 0% each time. The “%Inh” value with MAP3K3 (setting [1]), with MAP3K4 (setting [1]), with MAP4K2 (setting [1]) and with MAP4K3 (setting [1]) was 0% in each case.
Consider `Cc1cccc(-c2nc(Nc3ccc4[nH]ncc4c3)c3ccccc3n2)n1` [GW857175], for which the “%Inh” value is given as 17% with LYN (setting [1]); 10% in the experiment with LZK (setting [1]); 0% with MAK (setting [1]); 0% in the experiment with MAP3K15 (setting [1]); 38% in the experiment with MAP3K1 (setting [1]); 36% in the experiment on MAP3K2 (setting [1]). Also, the “%Inh” value is listed as 0% in the experiment with MAP3K3 (setting [1]), 14% in the experiment with MAP3K4 (setting [1]), 39% in the experiment with MAP4K2 (setting [1]) and 0% in the experiment on MAP4K3 (setting [1]).
Turning to `COc1cc2ncnc(Nc3ccc4nc(-c5ccccc5)[nH]c4c3)c2cc1OC.Cl` [GW282450], the “%Inh” value with LYN (setting [1]) was 0%; in the experiment on LZK (setting [1]) it was 0%; in the experiment on MAK (setting [1]) it was 0%; in the experiment on MAP3K15 (setting [1]) it was 0%; with MAP3K1 (setting [1]), 19%; in the experiment with MAP3K2 (setting [1]), 8%. The “%Inh” value with MAP3K3 (setting [1]) came out at 0%; in the experiment with MAP3K4 (setting [1]), 9%; in the experiment on MAP4K2 (setting [1]), 0%; in the experiment with MAP4K3 (setting [1]) it was 3%.
Take `Fc1cccc(COc2nnc(-c3ccc4c(c3)CCO4)o2)c1`: the “%Inh” value with LYN (setting [1]) is recorded as 6%; in the experiment on LZK (setting [1]), 14%; in the experiment with MAK (setting [1]), 0%; in the experiment on MAP3K15 (setting [1]), 17%; in the experiment with MAP3K1 (setting [1]), 17%; in the experiment with MAP3K2 (setting [1]) it was 0%. Moreover, the “%Inh” value worked out at 0% with MAP3K3 (setting [1]), 0% with MAP3K4 (setting [1]), 0% with MAP4K2 (setting [1]) and 2% with MAP4K3 (setting [1]).
With `Cc1ccc(-c2cc(-c3c[nH]nc3-c3ccccn3)ccn2)cc1` [GW684088], the “%Inh” value stood at 1% with LYN (setting [1]); 44% in the experiment on LZK (setting [1]); 0% with MAK (setting [1]); 0% in the experiment on MAP3K15 (setting [1]); 9% with MAP3K1 (setting [1]); 0% in the experiment on MAP3K2 (setting [1]). In addition, the “%Inh” value came to 0% with MAP3K3 (setting [1]), 4% in the experiment with MAP3K4 (setting [1]), 0% in the experiment on MAP4K2 (setting [1]) and 0% with MAP4K3 (setting [1]).
`Cc1c(O)cccc1Nc1ccnc2ccc(C(F)(F)F)cc12.Cl` [GW466413]: the “%Inh” value is given as 0% in the experiment with LYN (setting [1]); 14% with LZK (setting [1]); 0% with MAK (setting [1]); 0% in the experiment with MAP3K15 (setting [1]); 2% in the experiment on MAP3K1 (setting [1]); 22% with MAP3K2 (setting [1]). The “%Inh” value is listed as 47% in the experiment on MAP3K3 (setting [1]), 0% in the experiment on MAP3K4 (setting [1]), 0% in the experiment on MAP4K2 (setting [1]) and 0% in the experiment with MAP4K3 (setting [1]).
In the case of `Nc1nc(-c2nccs2)c(-c2ccnc3ccccc23)s1` [GW693542], the “%Inh” value in the experiment on LYN (setting [1]) was found to be 3%; in the experiment on LZK (setting [1]), 3%; with MAK (setting [1]) it was 46%; in the experiment on MAP3K15 (setting [1]) it was 0%; in the experiment on MAP3K1 (setting [1]), 13%; in the experiment with MAP3K2 (setting [1]) it was 0%. Also, the “%Inh” value in the experiment on MAP3K3 (setting [1]) came out at 0%; in the experiment on MAP3K4 (setting [1]), 27%; in the experiment on MAP4K2 (setting [1]), 0%; in the experiment on MAP4K3 (setting [1]), 0%.
In the case of `Cc1cccc(-c2nc(C)cc(Nc3ccncc3)n2)n1` [GSK257997], the “%Inh” value in the experiment on LYN (setting [1]) is recorded as 0%; in the experiment with LZK (setting [1]), 0%; in the experiment with MAK (setting [1]) it was 16%; in the experiment on MAP3K15 (setting [1]) it was 0%; in the experiment on MAP3K1 (setting [1]), 21%; with MAP3K2 (setting [1]) it was 0%. The “%Inh” value was 0% with MAP3K3 (setting [1]), 14% with MAP3K4 (setting [1]), 0% with MAP4K2 (setting [1]) and 0% with MAP4K3 (setting [1]).
`Cc1ccc(NC(=O)Nc2cccc(C(F)(F)F)c2)cc1` [GSK955403]: the “%Inh” value in the experiment with LYN (1 µM), in the experiment with LZK (1 µM), in the experiment on MAK (1 µM), in the experiment on MAP3K15 (1 µM), in the experiment on MAP3K1 (1 µM) and in the experiment with MAP3K2 (1 µM) was 0% in each case. Further, the “%Inh” value stood at 3% in the experiment with MAP3K3 (1 µM), 35% with MAP3K4 (1 µM), 0% in the experiment with MAP4K2 (1 µM) and 0% in the experiment on MAP4K3 (1 µM).
With `O=C(Nc1n[nH]c2nc(-c3nccs3)c(Br)cc12)C1CCCC1` [SB-742609], the “%Inh” value in the experiment on LYN (setting [1]) worked out at 0%; with LZK (setting [1]) it was 0%; with MAK (setting [1]) it was 75%; in the experiment on MAP3K15 (setting [1]) it was 6%; with MAP3K1 (setting [1]), 15%; with MAP3K2 (setting [1]), 5%. Moreover, the “%Inh” value turned out to be 0% with MAP3K3 (setting [1]), 28% in the experiment on MAP3K4 (setting [1]), 0% in the experiment on MAP4K2 (setting [1]) and 0% in the experiment with MAP4K3 (setting [1]).
As for `Cc1cccc(-c2nc(Nc3cccc(C(N)=O)c3)c3ccccc3n2)n1` [GW876019], the “%Inh” value in the experiment on LYN (setting [1]) came out at 0%; with LZK (setting [1]) it was 0%; in the experiment on MAK (setting [1]), 0%; with MAP3K15 (setting [1]), 0%; in the experiment on MAP3K1 (setting [1]), 3%; with MAP3K2 (setting [1]), 0%. The “%Inh” value in the experiment on MAP3K3 (setting [1]) is on record as 26%; in the experiment on MAP3K4 (setting [1]), 0%; in the experiment on MAP4K2 (setting [1]), 0%; in the experiment on MAP4K3 (setting [1]) it was 0%.
Consider `O=S(=O)(c1ccc(-c2ccnc3[nH]ccc23)cc1)N1CCCC1` [GSK846226], for which the “%Inh” value with LYN (setting [1]) worked out at 0%; in the experiment on LZK (setting [1]), 0%; in the experiment with MAK (setting [1]), 24%; in the experiment on MAP3K15 (setting [1]), 0%; in the experiment with MAP3K1 (setting [1]) it was 14%; in the experiment on MAP3K2 (setting [1]) it was 7%. In addition, the “%Inh” value in the experiment on MAP3K3 (setting [1]), in the experiment with MAP3K4 (setting [1]), with MAP4K2 (setting [1]) and with MAP4K3 (setting [1]) was 0% in each case.
Take `Cn1ccc2ncnc(Oc3ccc(NC(=O)Nc4ccccc4)cc3)c21`: the “%Inh” value in the experiment on LYN (setting [1]) was determined as 6%; with LZK (setting [1]), 9%; in the experiment on MAK (setting [1]) it was 6%; in the experiment on MAP3K15 (setting [1]), 0%; in the experiment on MAP3K1 (setting [1]) it was 0%; in the experiment on MAP3K2 (setting [1]), 0%. Also, the “%Inh” value in the experiment with MAP3K3 (setting [1]) is 11%; in the experiment on MAP3K4 (setting [1]), 10%; with MAP4K2 (setting [1]), 0%; with MAP4K3 (setting [1]), 18%.
Turning to `COc1cccc(NC(=O)NC2CCN(c3ccnc(Nc4ccc(F)cc4)n3)C2)c1` (stereo not drawn) [GSK1379721], the “%Inh” value in the experiment on LYN (setting [1]) came to 0%; in the experiment with LZK (setting [1]) it was 17%; in the experiment with MAK (setting [1]), 32%; in the experiment with MAP3K15 (setting [1]) it was 0%; with MAP3K1 (setting [1]), 5%; with MAP3K2 (setting [1]), 0%. Also, the “%Inh” value in the experiment on MAP3K3 (setting [1]) came out at 0%; in the experiment with MAP3K4 (setting [1]), 13%; with MAP4K2 (setting [1]), 2%; in the experiment on MAP4K3 (setting [1]), 0%.
On to `Fc1cc(Cl)ccc1Nc1ccnc2cc(I)ccc12` [GW551191], for which the “%Inh” value in the experiment on LYN (setting [1]) was found to be 14%; with LZK (setting [1]) it was 0%; in the experiment with MAK (setting [1]), 40%; in the experiment on MAP3K15 (setting [1]) it was 0%; in the experiment with MAP3K1 (setting [1]), 7%; in the experiment with MAP3K2 (setting [1]), 0%. Also, the “%Inh” value in the experiment with MAP3K3 (setting [1]), with MAP3K4 (setting [1]), in the experiment with MAP4K2 (setting [1]) and in the experiment on MAP4K3 (setting [1]) was 0% each time.
Regarding `Cc1cccc(-c2nc(-c3ccc(S(C)(=O)=O)cc3)sc2-c2ccnc(NCCc3ccccc3)c2)c1`, the “%Inh” value in the experiment on LYN (setting [1]) was 5%; with LZK (setting [1]), 2%; in the experiment with MAK (setting [1]) it was 0%; with MAP3K15 (setting [1]), 10%; with MAP3K1 (setting [1]) it was 0%; in the experiment with MAP3K2 (setting [1]), 0%. In addition, the “%Inh” value amounted to 0% in the experiment on MAP3K3 (setting [1]), 16% with MAP3K4 (setting [1]), 15% in the experiment with MAP4K2 (setting [1]) and 0% with MAP4K3 (setting [1]).
